The source of these data is ChEMBL document CHEMBL5606460, “ASAP - DENV-2 NS2B-NS3 protease fluorescence single point” (2024).

For orientation: inhibition means the relative decrease from the control value, in per cent.

The assay concerns the target Genome polyprotein (dengue virus type 2) (UniProt P29990).
Setting [1] is: Thailand/16681/1984, Concentration 25.0 uM, Number of replicates 1.0.

The whole screen tested about 2,000 compounds, of which about 110 (5.5%) showed an effect of 50% or more. For the sample, strong results were picked, then their nearest neighbours and some compounds at random.

On to `N[C@H]1CC[C@H](NC(=O)[C@@H](NC(=O)OCc2ccccc2)c2ccc(OCc3ccccc3)cc2)C1`, for which the inhibition was -9.06% (Thailand/16681/1984, Concentration 49.5 uM, Number of replicates 2.0, Standard deviation 0.9979193615621401 %); -6.13% (Thailand/16681/1984, Concentration 49.5 uM, Number of replicates 2.0, Standard deviation 5.780389191288721 %); -6.77% (Thailand/16681/1984, Concentration 99.01 uM, Number of replicates 2.0, Standard deviation 0.21863424783935215 %); -4.83% (Thailand/16681/1984, Concentration 99.01 uM, Number of replicates 2.0, Standard deviation 4.8738871027899835 %); 3.56% (Thailand/16681/1984, Concentration 198.0 uM, Number of replicates 2.0, Standard deviation 0.20009536646595624 %); 6.71% (Thailand/16681/1984, Concentration 198.0 uM, Number of replicates 2.0, Standard deviation 2.9330264990309507 %).
In the case of `Cn1cc(NC(=O)c2ccccc2C(F)(F)F)c(-c2ccc(O)cc2)n1`, the inhibition was -3.58% (Thailand/16681/1984, Concentration 49.5 uM, Number of replicates 2.0, Standard deviation 1.4149767575059302 %); -2.21% (Thailand/16681/1984, Concentration 99.01 uM, Number of replicates 2.0, Standard deviation 0.6191126751592 %); -3.21% (Thailand/16681/1984, Concentration 198.0 uM, Number of replicates 2.0, Standard deviation 0.2617465963559337 %).
As to `O=C1C[C@@H](CNC(=O)c2cc(Cl)ccc2NS(=O)(=O)c2ccc(Oc3ccccc3Cl)cc2)CN1`, the inhibition was 12.4% (Thailand/16681/1984, Concentration 49.5 uM, Number of replicates 2.0, Standard deviation 1.683767946709369 %); 57.2% (Thailand/16681/1984, Concentration 99.01 uM, Number of replicates 2.0, Standard deviation 0.12281254481286434 %); 53.6% (Thailand/16681/1984, Concentration 198.0 uM, Number of replicates 2.0, Standard deviation 0.21046989752060982 %).
Turning to `O=C1C[C@@H](NS(=O)(=O)c2ccc(Oc3ccccc3Cl)cc2)CCN1`, the inhibition is, setting by setting: (Thailand/16681/1984, Concentration 49.5 uM, Number of replicates 2.0, Standard deviation 1.1905021365747266 %) -5.52%; (Thailand/16681/1984, Concentration 99.01 uM, Number of replicates 2.0, Standard deviation 1.0784606403673063 %) -3.29%; (Thailand/16681/1984, Concentration 198.0 uM, Number of replicates 2.0, Standard deviation 1.453680839379123 %) -1%.
Turning to `O=C(NC[C@H]1CCCO1)c1cc(Cl)ccc1NS(=O)(=O)c1ccc(Oc2ccccc2Cl)cc1`, the inhibition (Thailand/16681/1984, Concentration 49.5 uM, Number of replicates 2.0, Standard deviation 0.11391652520397291 %) worked out at 86.2%; the inhibition (Thailand/16681/1984, Concentration 99.01 uM, Number of replicates 2.0, Standard deviation 0.06140357500812747 %) is 84.7%; the inhibition (Thailand/16681/1984, Concentration 198.0 uM, Number of replicates 2.0, Standard deviation 0.13037604965923533 %) is 79.4%.
On to `O=C1NCCC[C@@H]1CNS(=O)(=O)c1ccc(Oc2ccccc2Cl)cc1`, for which the inhibition reads like this: (Thailand/16681/1984, Concentration 49.5 uM, Number of replicates 2.0, Standard deviation 0.9940716071741866 %) -2.68%; (Thailand/16681/1984, Concentration 99.01 uM, Number of replicates 2.0, Standard deviation 0.27557480876496404 %) -0.801%; (Thailand/16681/1984, Concentration 198.0 uM, Number of replicates 2.0, Standard deviation 0.9840594547230297 %) 1.79%.
Consider `O=C(N[C@H]1CCNC1=O)c1cc(Cl)ccc1NS(=O)(=O)c1ccc(Oc2ccccc2Cl)cc1`, for which the inhibition reads like this: (Thailand/16681/1984, Concentration 49.5 uM, Number of replicates 2.0, Standard deviation 0.36576586141779044 %) 30.3%; (Thailand/16681/1984, Concentration 99.01 uM, Number of replicates 2.0, Standard deviation 0.2318278972972024 %) 51.8%; (Thailand/16681/1984, Concentration 198.0 uM, Number of replicates 2.0, Standard deviation 0.7755829345495912 %) 18.9%.
In the case of `O=C1NCC[C@@H]1CNS(=O)(=O)c1ccc(Oc2ccccc2Cl)cc1`, the inhibition was -0.264% (Thailand/16681/1984, Concentration 49.5 uM, Number of replicates 2.0, Standard deviation 4.002985951466216 %); 0.42% (Thailand/16681/1984, Concentration 99.01 uM, Number of replicates 2.0, Standard deviation 4.526482853100752 %); 2.4% (Thailand/16681/1984, Concentration 198.0 uM, Number of replicates 2.0, Standard deviation 4.411103663666057 %).
As to `O=C(NCC1CC1)c1cc(Cl)ccc1NS(=O)(=O)c1ccc(Oc2ccccc2Cl)cc1`, the inhibition runs as follows: (Thailand/16681/1984, Concentration 49.5 uM, Number of replicates 2.0, Standard deviation 0.6779748794958176 %) 77.8%; (Thailand/16681/1984, Concentration 99.01 uM, Number of replicates 2.0, Standard deviation 0.21598068225710626 %) 88.2%; (Thailand/16681/1984, Concentration 198.0 uM, Number of replicates 2.0, Standard deviation 0.009057863507173258 %) 87%.
For the compound `C[C@H](NC(=O)C1CCN(c2ccc(C=O)cc2)CC1)c1ccc(Br)cc1`, the inhibition under setting [1] was 12.7%.
For `O=C(N[C@@H](C(=O)NC1CCNCC1)c1ccc(OCc2ccccc2)cc1)OCc1ccccc1`, the inhibition by setting is: (Thailand/16681/1984, Concentration 49.5 uM, Number of replicates 2.0, Standard deviation 0.04752487067458113 %) -0.225%; (Thailand/16681/1984, Concentration 99.01 uM, Number of replicates 2.0, Standard deviation 0.6611370067327399 %) -0.49%; (Thailand/16681/1984, Concentration 198.0 uM, Number of replicates 2.0, Standard deviation 1.22541945186685 %) 2.06%.
Take `CNc1ccccc1C(=O)Nc1cccc2c(CO)cc(C)nc12`: the inhibition was -0.213% (Thailand/16681/1984, Concentration 49.95 uM, Number of replicates 2.0, Standard deviation 1.7606224720878931 %) and 2.15% (Thailand/16681/1984, Concentration 99.9 uM, Number of replicates 2.0, Standard deviation 1.1796035516056886 %).
Consider `Cc1cc(N)c2cccc(F)c2n1`, for which the inhibition by setting is: (Thailand/16681/1984, Concentration 49.95 uM, Number of replicates 2.0, Standard deviation 2.207074007413848 %) -9.77%; (Thailand/16681/1984, Concentration 99.9 uM, Number of replicates 2.0, Standard deviation 2.035147234269057 %) -9.31%.
With `Cn1cc(NC(=O)c2ccccc2C(F)(F)F)c(-c2ccc(N)nc2)n1`, the inhibition by setting is: (Thailand/16681/1984, Concentration 49.5 uM, Number of replicates 2.0, Standard deviation 0.02318042950620363 %) -3.62%; (Thailand/16681/1984, Concentration 99.01 uM, Number of replicates 2.0, Standard deviation 0.5795125921164253 %) -3.54%; (Thailand/16681/1984, Concentration 198.0 uM, Number of replicates 2.0, Standard deviation 2.685074924440845 %) -2.16%.
`O=C(c1ccc2c(c1)B(O)OC2)N1CCN[C@H](c2ccc(Cl)cc2)C1`: the inhibition was -1.33% (Thailand/16681/1984, Concentration 49.5 uM, Number of replicates 2.0, Standard deviation 1.1051975895382533 %); -1.22% (Thailand/16681/1984, Concentration 99.01 uM, Number of replicates 2.0, Standard deviation 0.5109273627094355 %); -0.309% (Thailand/16681/1984, Concentration 198.0 uM, Number of replicates 2.0, Standard deviation 0.04393612974415127 %).
As for `Cc1n[nH]cc1-c1ccccc1C(=O)Nc1cnn(C)c1`, the inhibition runs as follows: (Thailand/16681/1984, Concentration 49.5 uM, Number of replicates 2.0, Standard deviation 1.4825862030761958 %) -4.22%; (Thailand/16681/1984, Concentration 99.01 uM, Number of replicates 2.0, Standard deviation 3.6856999240165664 %) -5.61%; (Thailand/16681/1984, Concentration 198.0 uM, Number of replicates 2.0, Standard deviation 2.662860479629087 %) -5.61%.
Consider `Cc1ccc(NC(=O)C2CCN(c3ccc(C=O)cc3)CC2)cc1Br`, for which, under setting [1], the inhibition came to 8.71%.
